This is an account of results in publication PMC4552634, “A New Set of Chemical Starting Points with Plasmodium falciparum Transmission-Blocking Potential for Antimalarial Drug Discovery” (PLoS ONE, 2015).

Hit rate of the full screen: of about 13,000 compounds, about 3,200 (25%) showed an effect of 50% or more. Some of the results follow.

This test concerns P. falciparum stage V gametocytes. On the set-up: BacTiter-Glo ATP luminescence viability of purified stage V gametocytes in 384-well plates, per cent inhibition versus DMSO. To be noted: 48 h, 5 µM; inhibitor.
With `CN1CCN(Cc2ccc(-c3ccc4c(Nc5ccc(F)cc5Cl)ccnc4c3)o2)CC1` [TCMDC-138452], the “% Inhibition” value is given as 13.09%. The figure for `C=C[C@]1(C)C[C@@H](OC(=O)NC(=O)C2CCN(C(=O)CSc3ccccc3)CC2)[C@]2(C)[C@H](C)CC[C@]3(CCC(=O)[C@H]32)[C@@H](C)[C@@H]1O` [TCMDC-139971] is 14.26%; for `O=C(Cc1cccc(Cl)c1)Nc1cccc(-c2c[nH]c3nc(Nc4ccccc4)ncc23)c1` [TCMDC-134679] it is 29.34%.

With `O=C(/C=C/c1ccc(-c2nc3ccc(Cl)cc3[nH]2)cc1)NC1CCN(Cc2ccccc2)CC1` [TCMDC-140443], the “% Inhibition” value was 63%. On to `Cc1[nH]c(/C=C2\C(=O)Nc3ccc(S(=O)(=O)Cc4c(Cl)cccc4Cl)cc32)c(C)c1C(=O)N1CCC[C@@H]1CN1CCCC1` [TCMDC-125885], for which the “% Inhibition” value came out at 103.4%. The figure for `Oc1ccc(CNCC2CCN(CC3CCCCC3)CC2)cc1` [TCMDC-141676] is -27.61%.

For the compound `OCCN1CCN(Cc2cccc(-c3ccc(-c4nc5ccc(C(F)(F)F)cc5[nH]4)cc3)c2)CC1` [TCMDC-133031], the “% Inhibition” value is 3.481%.

Take `COC(=O)c1ccc(CC(C)NCC(O)c2cccc(Br)c2)cc1` (stereo not drawn) [TCMDC-131437]: the “% Inhibition” value is reported as 10.23%.

Turning to `COc1ccc(S(=O)(=O)N2CCOCC2)cc1NC(=O)c1cc2ccccc2o1` [TCMDC-124328], the “% Inhibition” value is -2.829%. Next, `O=C(Nc1ccc(OC(F)(F)F)cc1)Nc1ccc([N+](=O)[O-])cc1` [TCMDC-123714]: -87.78%; `COc1ccc2nc(C)cc(NCc3cccc4ccccc34)c2c1.Cl` [TCMDC-138974]: -17.8%. The figure for `CCCCN1CCN(CCCCNc2c3ccccc3nc3ccccc23)CC1` [TCMDC-137569] is 97.88%; for `Cc1nc(/N=C(\N)NC(=O)NC2CCCCC2)nc2ccccc12` [TCMDC-123808] it is 133.5%. Next, `Cc1cc(N2CCOCC2)nc2ccc(NC(=O)c3cccc([N+](=O)[O-])c3)cc12` [TCMDC-123601]: 0.6281%; `Cc1cc(NC2CCN(CC3CCCCC3)C2)nc(Nc2ccc(Br)cc2)n1` (stereo not drawn) [TCMDC-137022]: 32.36%; `Fc1ccc2nc(-c3ccc(-c4ccc(CN5CCN(CCN6CCOCC6)CC5)cc4)cc3)[nH]c2c1` [TCMDC-133926]: -0.4105%.

For the compound `COc1cc(NC(=O)c2cc([N+](=O)[O-])ccc2NC(=O)CNC2CCCCC2C)cc(OC)c1` (stereo not shown) [TCMDC-125301], the “% Inhibition” value is recorded as -14.04%.

With `CCCOc1ccc(NC(=O)c2cccs2)cc1Cl` [TCMDC-141129], the “% Inhibition” value was 16.1%. Take `COc1cc2c(cc1OC)C(C)(C)CN1Cc3c(c(CO)c(OC)c(OC)c3OC)CC21` (stereo not shown) [TCMDC-137250]: the “% Inhibition” value is -48.53%.

What is called % Inhibition is the drop in the measured response relative to a control, in per cent.
